# Measured values reported in PMC12350791.
# Legend:
# Actin, cytoplasmic 1 = Actin, cytoplasmic 1 (UniProt P60709); test: cross-linking mass spectrometry
# [1] = molecular target: DNA replication licensing factor MCM5 (UniProt P33992); test: cross-linking mass spectrometry
# [2] = molecular target: Acidic leucine-rich nuclear phosphoprotein 32 family member B (UniProt Q92688); test: cross-link between two proteins; cross-linking mass spectrometry
# Ankyrin-1 = Ankyrin-1 (UniProt P16157); test: as above
# [3] = molecular target: Centrosomal protein of 85 kDa (UniProt Q6P2H3); test: as above
# [4] = molecular target: Heterogeneous nuclear ribonucleoprotein K (UniProt P61978); test: as above
# Filamin-C = Filamin-C (UniProt Q14315); test: as above
# [5] = molecular target: Heterogeneous nuclear ribonucleoprotein A/B (UniProt Q99729); test: as above
# [6] = molecular target: Heterogeneous nuclear ribonucleoprotein M (UniProt P52272); test: as above
# [7] = molecular target: Leucine--tRNA ligase, cytoplasmic (UniProt Q9P2J5); test: as above
# Plastin-1 = Plastin-1 (UniProt Q14651); test: as above
# [8] = molecular target: Platelet-activating factor acetylhydrolase IB subunit alpha1 (UniProt Q15102); test: as above
# [9] = molecular target: Splicing factor 3B subunit 3 (UniProt Q15393); test: as above
# Tubulin alpha-4A chain = Tubulin alpha-4A chain (UniProt P68366); test: as above
# Tubulin beta-2B chain = Tubulin beta-2B chain (UniProt Q9BVA1); test: as above
# Tubulin beta-4B chain = Tubulin beta-4B chain (UniProt P68371); test: as above
# Zincore component SEPHS1 = Zincore component SEPHS1 (UniProt P49903); test: as above
# [10] = molecular target: Heterogeneous nuclear ribonucleoproteins C1/C2 (UniProt P07910); test: cross-link between two proteins; affinity purification or IP with mass spectrometry; cross-linking mass spectrometry
# [11] = molecular target: Heterogeneous nuclear ribonucleoprotein F (UniProt P52597); test: as above
# [12] = molecular target: RNA binding motif protein, X-linked-like-1 (UniProt Q96E39); test: as above
# Heat shock protein HSP 90-beta, P08238, sequence (P08238 whole entry): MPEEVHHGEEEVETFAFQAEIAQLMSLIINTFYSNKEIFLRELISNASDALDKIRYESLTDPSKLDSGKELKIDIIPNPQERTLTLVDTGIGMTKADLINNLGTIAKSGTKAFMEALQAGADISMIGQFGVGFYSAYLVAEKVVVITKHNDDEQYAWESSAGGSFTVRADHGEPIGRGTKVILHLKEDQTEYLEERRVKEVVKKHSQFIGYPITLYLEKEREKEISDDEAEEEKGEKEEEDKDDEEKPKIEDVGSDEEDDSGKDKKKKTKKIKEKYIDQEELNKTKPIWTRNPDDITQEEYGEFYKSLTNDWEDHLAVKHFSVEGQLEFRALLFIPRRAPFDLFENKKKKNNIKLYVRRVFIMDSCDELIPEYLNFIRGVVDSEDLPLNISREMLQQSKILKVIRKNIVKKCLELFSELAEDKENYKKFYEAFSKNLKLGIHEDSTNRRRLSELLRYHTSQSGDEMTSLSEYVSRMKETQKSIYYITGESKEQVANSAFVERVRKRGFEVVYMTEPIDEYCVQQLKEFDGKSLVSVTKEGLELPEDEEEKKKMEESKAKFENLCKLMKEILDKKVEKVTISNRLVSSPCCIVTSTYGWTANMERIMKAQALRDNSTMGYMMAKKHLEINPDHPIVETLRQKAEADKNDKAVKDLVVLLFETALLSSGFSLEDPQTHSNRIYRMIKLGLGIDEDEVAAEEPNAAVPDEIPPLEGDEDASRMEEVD
# DNA replication licensing factor MCM5, sequence (P33992 whole entry): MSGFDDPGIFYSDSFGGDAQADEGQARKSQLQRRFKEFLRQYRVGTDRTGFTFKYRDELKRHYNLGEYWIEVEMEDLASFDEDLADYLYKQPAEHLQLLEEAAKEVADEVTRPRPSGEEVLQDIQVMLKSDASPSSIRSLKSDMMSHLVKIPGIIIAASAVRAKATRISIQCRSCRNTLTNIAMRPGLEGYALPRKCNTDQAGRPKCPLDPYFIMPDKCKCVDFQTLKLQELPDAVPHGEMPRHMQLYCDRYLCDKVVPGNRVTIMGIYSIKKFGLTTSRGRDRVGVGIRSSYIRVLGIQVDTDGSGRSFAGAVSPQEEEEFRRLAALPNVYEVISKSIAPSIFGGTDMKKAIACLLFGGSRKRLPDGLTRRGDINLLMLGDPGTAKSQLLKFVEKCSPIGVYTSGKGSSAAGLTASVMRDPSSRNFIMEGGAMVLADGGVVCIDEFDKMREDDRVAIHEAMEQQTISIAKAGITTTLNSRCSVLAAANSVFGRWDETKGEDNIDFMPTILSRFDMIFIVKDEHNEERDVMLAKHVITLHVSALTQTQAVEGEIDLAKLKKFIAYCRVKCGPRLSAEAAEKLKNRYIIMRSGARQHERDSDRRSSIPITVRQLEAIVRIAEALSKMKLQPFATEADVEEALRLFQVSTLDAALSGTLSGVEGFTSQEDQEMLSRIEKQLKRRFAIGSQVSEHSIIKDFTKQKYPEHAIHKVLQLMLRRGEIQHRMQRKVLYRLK
# Heterogeneous nuclear ribonucleoprotein A/B, sequence (Q99729 whole entry): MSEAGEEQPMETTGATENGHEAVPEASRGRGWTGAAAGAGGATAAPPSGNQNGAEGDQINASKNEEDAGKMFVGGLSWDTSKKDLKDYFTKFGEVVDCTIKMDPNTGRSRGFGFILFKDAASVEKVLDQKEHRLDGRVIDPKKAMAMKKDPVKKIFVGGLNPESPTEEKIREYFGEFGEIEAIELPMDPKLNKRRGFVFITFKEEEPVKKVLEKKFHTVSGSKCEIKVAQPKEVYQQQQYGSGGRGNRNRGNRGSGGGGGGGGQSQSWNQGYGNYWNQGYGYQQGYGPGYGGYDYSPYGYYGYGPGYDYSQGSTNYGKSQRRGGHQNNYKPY
# Heterogeneous nuclear ribonucleoprotein F, sequence (P52597 whole entry): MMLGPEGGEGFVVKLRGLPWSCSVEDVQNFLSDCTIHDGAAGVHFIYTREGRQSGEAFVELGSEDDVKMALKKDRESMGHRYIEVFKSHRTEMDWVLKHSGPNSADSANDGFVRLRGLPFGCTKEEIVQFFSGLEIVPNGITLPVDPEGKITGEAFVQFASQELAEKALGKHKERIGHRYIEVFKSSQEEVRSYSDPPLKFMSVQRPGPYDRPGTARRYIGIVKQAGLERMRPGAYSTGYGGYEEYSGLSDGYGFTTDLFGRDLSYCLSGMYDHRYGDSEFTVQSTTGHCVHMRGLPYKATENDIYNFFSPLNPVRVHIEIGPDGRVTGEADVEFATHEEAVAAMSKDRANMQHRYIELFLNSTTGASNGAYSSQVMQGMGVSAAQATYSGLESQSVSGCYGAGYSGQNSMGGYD
# Heterogeneous nuclear ribonucleoprotein M, sequence (P52272 whole entry): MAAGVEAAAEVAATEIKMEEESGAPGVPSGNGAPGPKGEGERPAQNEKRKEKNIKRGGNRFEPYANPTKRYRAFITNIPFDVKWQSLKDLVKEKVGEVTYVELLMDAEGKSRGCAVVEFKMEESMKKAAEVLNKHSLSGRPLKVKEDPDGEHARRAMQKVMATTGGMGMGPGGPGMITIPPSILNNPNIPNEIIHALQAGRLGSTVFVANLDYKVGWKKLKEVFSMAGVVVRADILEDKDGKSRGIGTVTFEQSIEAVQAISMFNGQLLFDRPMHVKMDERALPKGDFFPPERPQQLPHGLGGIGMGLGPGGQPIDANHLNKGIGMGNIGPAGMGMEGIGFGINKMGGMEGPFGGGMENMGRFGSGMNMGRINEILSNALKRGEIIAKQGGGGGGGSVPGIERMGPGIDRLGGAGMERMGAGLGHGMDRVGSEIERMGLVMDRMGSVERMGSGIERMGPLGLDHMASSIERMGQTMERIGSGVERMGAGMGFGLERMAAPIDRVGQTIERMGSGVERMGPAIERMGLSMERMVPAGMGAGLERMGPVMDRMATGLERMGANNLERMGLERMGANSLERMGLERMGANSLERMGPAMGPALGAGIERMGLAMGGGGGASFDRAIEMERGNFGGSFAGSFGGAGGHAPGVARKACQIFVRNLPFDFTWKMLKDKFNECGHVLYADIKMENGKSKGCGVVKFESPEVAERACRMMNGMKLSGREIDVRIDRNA
# Centrosomal protein of 85 kDa, sequence (Q6P2H3 whole entry): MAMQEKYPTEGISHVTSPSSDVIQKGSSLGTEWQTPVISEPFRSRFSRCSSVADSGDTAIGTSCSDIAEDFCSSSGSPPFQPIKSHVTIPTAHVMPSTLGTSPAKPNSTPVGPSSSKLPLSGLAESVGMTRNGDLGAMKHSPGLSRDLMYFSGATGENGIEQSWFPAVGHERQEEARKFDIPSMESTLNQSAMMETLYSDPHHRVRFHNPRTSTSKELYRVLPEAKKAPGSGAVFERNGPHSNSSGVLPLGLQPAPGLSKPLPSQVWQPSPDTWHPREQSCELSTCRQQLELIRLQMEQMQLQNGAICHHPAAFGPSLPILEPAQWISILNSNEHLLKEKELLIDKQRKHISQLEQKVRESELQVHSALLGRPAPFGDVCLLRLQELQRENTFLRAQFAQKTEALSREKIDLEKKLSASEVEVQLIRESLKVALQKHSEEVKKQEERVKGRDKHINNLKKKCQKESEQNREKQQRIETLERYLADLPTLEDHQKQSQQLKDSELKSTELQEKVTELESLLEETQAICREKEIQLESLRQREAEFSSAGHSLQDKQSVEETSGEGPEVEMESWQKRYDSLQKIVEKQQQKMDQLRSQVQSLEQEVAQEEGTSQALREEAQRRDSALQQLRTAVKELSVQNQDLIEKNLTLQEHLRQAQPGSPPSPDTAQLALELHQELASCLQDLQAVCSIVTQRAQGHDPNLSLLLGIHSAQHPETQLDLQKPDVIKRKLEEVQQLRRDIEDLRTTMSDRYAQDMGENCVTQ
# Leucine--tRNA ligase, cytoplasmic, sequence (Q9P2J5 whole entry): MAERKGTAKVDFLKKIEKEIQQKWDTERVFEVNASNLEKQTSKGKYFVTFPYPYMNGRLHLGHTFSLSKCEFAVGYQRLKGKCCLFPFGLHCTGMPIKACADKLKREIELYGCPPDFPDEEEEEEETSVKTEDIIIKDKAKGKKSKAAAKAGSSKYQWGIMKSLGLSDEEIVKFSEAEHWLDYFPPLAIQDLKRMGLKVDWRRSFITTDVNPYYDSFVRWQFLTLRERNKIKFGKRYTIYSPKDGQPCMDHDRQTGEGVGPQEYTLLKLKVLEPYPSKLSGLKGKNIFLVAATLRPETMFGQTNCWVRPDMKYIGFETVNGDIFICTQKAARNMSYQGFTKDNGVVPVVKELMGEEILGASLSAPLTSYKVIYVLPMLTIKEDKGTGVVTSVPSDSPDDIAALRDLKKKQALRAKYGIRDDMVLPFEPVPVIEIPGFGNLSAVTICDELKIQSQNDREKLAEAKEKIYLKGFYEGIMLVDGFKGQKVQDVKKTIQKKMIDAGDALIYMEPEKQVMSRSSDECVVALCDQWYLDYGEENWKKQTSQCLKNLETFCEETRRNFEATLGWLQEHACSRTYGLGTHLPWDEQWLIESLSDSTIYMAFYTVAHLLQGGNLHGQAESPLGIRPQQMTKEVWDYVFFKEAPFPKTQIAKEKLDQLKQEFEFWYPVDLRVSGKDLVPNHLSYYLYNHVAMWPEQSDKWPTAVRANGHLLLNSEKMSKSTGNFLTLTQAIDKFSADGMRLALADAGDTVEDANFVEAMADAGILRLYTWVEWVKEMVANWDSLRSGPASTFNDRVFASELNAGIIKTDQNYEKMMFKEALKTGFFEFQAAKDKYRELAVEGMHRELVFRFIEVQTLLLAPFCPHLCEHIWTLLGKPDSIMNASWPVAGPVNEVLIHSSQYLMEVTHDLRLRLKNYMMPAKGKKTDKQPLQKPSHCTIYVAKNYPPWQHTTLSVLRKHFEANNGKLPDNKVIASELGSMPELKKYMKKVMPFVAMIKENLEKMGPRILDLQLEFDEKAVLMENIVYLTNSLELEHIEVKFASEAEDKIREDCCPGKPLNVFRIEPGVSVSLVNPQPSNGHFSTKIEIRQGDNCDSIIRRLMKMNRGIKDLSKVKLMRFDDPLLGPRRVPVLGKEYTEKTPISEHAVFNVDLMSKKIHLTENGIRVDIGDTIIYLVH
substance,measurement,setting,value
"Formin-like protein 1, O95466",listed as a hit,"Actin, cytoplasmic 1",yes
"DNA replication licensing factor MCM4, P33991",listed as a hit,[1],yes
"Acidic leucine-rich nuclear phosphoprotein 32 family member A, P39687",listed as a hit,[2],yes
"Spectrin alpha chain, erythrocytic 1, P02549",listed as a hit,Ankyrin-1,yes
"Heat shock protein HSP 90-beta, P08238",listed as a hit,[3],yes
same,listed as a hit,[4],yes
"Filamin-B, O75369",listed as a hit,Filamin-C,yes
"Heterogeneous nuclear ribonucleoprotein A1, P09651",listed as a hit,[5],yes
"Matrin-3, P43243",listed as a hit,[6],yes
"Isoleucine--tRNA ligase, cytoplasmic, P41252",listed as a hit,[7],yes
"Plastin-2, P13796",listed as a hit,Plastin-1,yes
"Platelet-activating factor acetylhydrolase IB subunit alpha2, P68402",listed as a hit,[8],yes
"Splicing factor 3B subunit 2, Q13435",listed as a hit,[9],yes
"Stathmin, P16949",listed as a hit,Tubulin alpha-4A chain,yes
"Tubulin alpha-1C chain, Q9BQE3",listed as a hit,Tubulin beta-2B chain,yes
"Elongation factor 1-alpha 1, P68104",listed as a hit,Tubulin beta-4B chain,yes
"Heterogeneous nuclear ribonucleoprotein D-like, O14979",listed as a hit,Zincore component SEPHS1,yes
same,listed as a hit,[10],yes
"Heterogeneous nuclear ribonucleoproteins C1/C2, P07910",listed as a hit,[11],yes
same,listed as a hit,[12],yes
